tim10-1 inh: growth inhibitors of tim10-1 mutant yeast, primary screen, luminescence, uHTS. inhibition, % at 20 µM. S. cerevisiae tim10-1 ts strain growth, BacTiter-Glo, 24 h. hit rate 2.2% among 330,000;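 active = inhibition of at least 40%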;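 also: mutant grown at 25 °C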
NALP1 yeast inh: NALP1 inflammasome inhibitors in reconstituted yeast, colorimetric, S. cerevisiae, triplicate retest; S. cerevisiae NALP1/ASC/caspase-1 growth, X-gal OD620, 72 h; inhibition, % at 10 µM; hit rate 0.61% among 280,000; AID 2071, 2009; in the data active = inhibition mostly above about 24%, no sharp cut-off; inactive = mostly below about 32%
tim23-1 inh: growth inhibitors of tim23-1 mutant yeast, primary screen, luminescence, uHTS. inhibition, % at 20 µM. AID 463212, 2010. S. cerevisiae tim23-1 growth, BacTiter-Glo luminescence, 24 h. hit rate 1.3% among 330,000;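 active = growth inhibition of the mutant yeast at or above 50%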;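 also: temperature-sensitive mutant grown at 25 °C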
PfHsp90 set2: growth inhibition of PfHsp90-expressing yeast, primary screen, antimalarial PfHsp90 inhibitor project, S. cerevisiae, BacTiter-Glo luminescence, single point, set 2; BacTiter-Glo ATP, 48 h; yeast lacking PDR1 and PDR3 efflux regulators; hit rate 0.32% among 310,000; inhibition, % at 9.4 µM; AID 504621, 2011;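 active = every replicate shows inhibition above about 80%, whatever the replicate mean, limit read from the data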
TIM10 inh: growth inhibitors of isogenic TIM10 control yeast, primary screen, counter-screen for tim10-1 yeast inhibitor project, luminescence, uHTS; inhibition, % at 10 µM; AID 463195, 2010; hit rate 1.4% among 330,000; S. cerevisiae TIM10 strain growth, BacTiter-Glo luminescence, 24 h;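 active = inhibition of 40% or more at the single tested concentration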;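 also: wild-type TIM10 isogenic control strain grown at permissive 25 °C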
NALP3 yeast inh: NALP3 inflammasome inhibitors in reconstituted yeast, primary screen, luminescence, uHTS; Yeast reconstituted NLRP3/ASC/caspase-1, beta-gal luminescence, 24 h; inhibition, % at 10 µM; hit rate 0.39% among 330,000;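 active = inhibition of 50% or more; inactive = inhibition below 50%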
tim10-1 confirm: growth inhibitors of tim10-1 mutant yeast, confirmation, single concentration, luminescence, S. cerevisiae. shares compounds with tim10-1 inh. S. cerevisiae tim10-1 ts strain growth, BacTiter-Glo, 24 h. inhibition, % at 20 µM. hit rate 56% among 7,400. AID 463213, 2010;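 active = inhibition of yeast growth at or above a set limit in either of two repeat tests at 20 µM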;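 also: tim10-1 mutant grown at permissive 25 °C to find synthetic lethal compounds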
A number is an active result; - = inactive; . = not tested or not shown. Only some compounds are listed: those with a hit (about 4.2% of all), similar ones and a draw of the others.

SMILES	tim10-1 inh	NALP1 yeast inh	tim23-1 inh	PfHsp90 set2	TIM10 inh	NALP3 yeast inh	tim10-1 confirm
Cc1csc(NC(=O)c2nc(-c3ccccc3)n(-c3ccccc3)n2)n1	51.0	-	-	-	-	-	41.4
COc1ccc(-c2nc(C)ncc2-c2ccc(Cl)cc2)c(O)c1	-	-	-	-	-	-	.
O=C(CNC(=O)c1ccccc1F)NCCc1ccc(Cl)cc1Cl	-	-	-	-	-	-	.
CCOC(=O)c1cnc2ccc(OCC)cc2c1NCc1ccccc1OC	43	-	-	-	-	-	34
CC1Cc2cc(S(=O)(=O)N3CCCC(C(=O)N4CCCCC4)C3)ccc2N1C(=O)C1CC1 (stereo not given)	43	-	-	-	-	-	-
CC(C)Oc1ccc(C(=O)NC2(C(F)(F)F)NC(=O)N(CCCc3ccccc3)C2=O)cc1 (stereo not given)	42.8	-	-	-	-	-	-
N/C(=N\S(=O)(=O)c1cc(C(F)(F)F)cc(C(F)(F)F)c1)c1ccc(Cl)cc1	46	-	-	-	-	-	43
N/C(=N\OC(=O)Cc1ccc(-c2ccccc2)cc1)c1cccnc1	47	-	-	-	-	-	39
NC(=O)C1CCN(C(=O)c2cc(Cl)c3c(c2)OCCO3)CC1	-	.	-	-	-	-	.
Cc1ccccc1OCC(=O)Nc1ccc(S(=O)(=O)N2CCCC2)cc1	49	.	-	.	-	-	37
COc1ccccc1N1CCN(C(=O)c2ccc3ncsc3c2)CC1	.	.	.	-	.	.	.
COc1ccc(-c2c(C)nn3c(NC4CCCC4)cc(C)nc23)cc1OC	44	-	-	-	-	-	-
COc1ccc(C2=NN3C(=O)c4c(ccc(OC)c4OC)C3C2)cc1 (stereo not given)	-	-	-	-	-	-	.
C/C(=N\NC(=S)NCc1ccccc1)c1ccc(C#N)cc1	-	-	-	-	-	-	.
CCCC(=O)Nc1sc(C)c(-c2ccc(OC)cc2)c1C#N	-	-	-	-	-	-	.
Cc1nn(CCC#N)c(N)c1C1(O)C(=O)Nc2c(Cl)cc(Cl)cc21 (stereo not given)	-	-	-	-	-	-	.
Cc1ccccc1-c1nc(CS(=O)(=O)CC(=O)NC2CCCCC2C)c(C)o1 (stereo not given)	41	-	-	-	-	-	-
O=S(=O)(Nc1ccc(Cl)cn1)c1ccc(F)cc1	-	-	-	-	-	-	.
Cc1cccc(Cc2cnc(N3C(=N)SC(c4ccccc4)C3=O)s2)c1 (stereo not given)	44.5	.	-	-	-	-	30.1
CN(C)c1nc(OCCOC(=O)Nc2ccc(Cl)cc2Cl)nc(N(C)C)n1	42	-	-	-	-	-	-
Cc1occc1C(=O)N/N=C/c1ccc(OCc2ccccc2)cc1	-	-	-	-	-	-	.
Nc1nc(N2CCCCC2)c(C=O)c(N2CCCCC2)n1	-	-	-	.	-	-	.
O=C(N=C1SCC(=O)N1c1ccccc1Cl)c1ccccc1	42	-	-	-	-	-	-
Cc1sc2nc(SCc3nc4ccccc4[nH]3)n(Cc3ccco3)c(=O)c2c1C	52	-	-	-	-	-	35
N#C/C(=C\c1cn[nH]c1-c1ccc(Cl)cc1)C(=O)NC1CC1	-	-	-	-	-	-	.
SMILES	tim10-1 inh	NALP1 yeast inh	tim23-1 inh	PfHsp90 set2	TIM10 inh	NALP3 yeast inh	tim10-1 confirm
O=C(Oc1cccc2cccnc12)c1ccco1	-	-	-	-	-	-	.
CCCN(CC(=O)Nc1cc(Cl)cc(Cl)c1)CC(=O)Nc1ccc(F)c(F)c1F	51	-	-	-	-	-	-
COc1ccc(/C=C/C(=O)c2ccccc2)cc1Cn1nnc2ccccc21	59	-	-	-	-	-	45
CC(=O)c1cccc(-n2nnnc2SCC(=O)Nc2cc(C)on2)c1	-	-	-	-	-	-	.
COc1cc(/C=C(\C#N)C(=O)N2CCCCC2)ccc1O	-	-	-	-	-	-	.
COc1ccc(NC(=O)C2CCCN(c3ncccn3)C2)cc1 (stereo not given)	-	-	-	-	-	-	.
C/C(=N\NC(=S)NCCc1ccccc1)c1ccc(O)cc1O	43	-	-	-	-	-	-
O=C(c1cc(COc2ccccc2)on1)N1CCCC(CN2CCOCC2)C1 (stereo not given)	-	-	-	-	-	-	.
CSc1nc(N)n2nc(-c3ccc(Cl)cc3)cc2n1	-	.	-	-	-	-	.
Cc1c(CCNC=O)cc(C)c2c3c(oc12)CCCC3	.	.	.	-	.	.	.
CCN1CCN(C(=O)C(C)Nc2cc(Cl)c(OC)cc2OC)CC1 (stereo not given)	-	-	-	-	-	-	.
Cc1ccc(-n2ncc3c2CC(C)(C)CC3NC(=O)c2ccccn2)cc1 (stereo not given)	53	-	-	-	-	-	-
Cc1onc(-c2c(F)cccc2Cl)c1C(=O)N1CCN(c2ncc(Br)cn2)CC1	-	-	-	-	-	-	.
CCOc1ccc(NC(=S)NNc2ccnc3cc(Cl)ccc23)cc1	46.9	-	-	.	-	-	-
CC(=O)c1cccc(NC(=O)c2sc3nc4n(c(=O)c3c2C)CCCC4)c1	52	-	-	-	-	-	28
Cc1c([N+](=O)[O-])c(C(=O)Sc2ccc(Br)cc2)nn1C	46.7	-	-	-	-	-	45.9
Cc1cc(C)c2cc(C#N)c(N3CCCN(C(=S)NCCCN(C)C)CC3)nc2c1	40	-	-	-	-	-	31
NC(CCCCCP(=O)(c1ccccc1)c1ccccc1)C(=O)O (stereo not given)	-	-	-	.	-	-	.
Cc1cccc(NC(=O)c2ccc([N+](=O)[O-])s2)n1	61	-	-	-	-	-	58
Cc1ccc(S(=O)(=O)Nc2ccc(NC(=O)c3cccnc3)cc2)cc1	-	-	-	-	-	-	.
O=C(c1ccc2ncsc2c1)N1CCN(c2cccc(C(F)(F)F)c2)CC1	57.6	.	-	-	-	-	39.5
CC(C)C(=O)NC(=S)N(Cc1ccccc1)Cc1ccccc1	41	-	-	-	-	-	-

Source: PubChem (several laboratories)
